hNpr1 antagonist = blocks ANP-stimulated signaling of human Npr1 receptor; P16066; HEK293 hNpr1 GloSensor cGMP, ANP-stimulated luminescence; Potency, µM (top dose mostly 46.3 µM), for inactives: at the top dose activity change, negative = inhibition, hits mostly inhibitors; 76,000 tested, 1.6% active; calls by dose curve; further: nearly all actives have a fitted effect of over 60% in size
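HEK293 cells stably expressing human Npr1 and cGMP GloSensor pGS-40F, loaded 2 h with 2% GloSensor reagent, given compound 30 min at room temperature. Luminescence read before and 20 min after 0.1 nM hNppA.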
HEK293 tox = cytotoxic compounds in HEK 293 cells; 94,000 tested, 6.6% active; HEK 293 viability, ATP luminescence (CellTiter-Glo), 48-72 h; AID 1345083; Potency, µM (titrated, usually from 115 µM), for inactives: top-dose activity change, negative = cytotoxicity, actives largely listed as inhibitors; further: nearly all actives have a fitted effect of over 60% in size
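250 HEK 293 cells/well; compound by pintool; incubated 48 or 72 hr at 37 degree Celsius; CellTiter-Glo added, 10 min RT, luminescence imaged.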
3T3 cytotox = cytotoxic compounds in NIH 3T3 cells; 94,000 tested, 4.3% active; Potency, µM (top dose mostly 96.7 µM), inactives show at the top dose activity change, negative = cytotoxicity, usual class: inhibitors; NIH 3T3 viability, CellTiter-Glo ATP luminescence, 48-72 h; further: nearly all actives have a fitted effect of over 55% in size
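Cells were seeded at 400 per well, treated with pin-transferred compound, and kept 48 or 72 hr at 37 °C before CellTiter-Glo addition and luminescence imaging of cellular ATP.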
Luciferase inh = inhibitors of firefly (Photinus pyralis) luciferase; P08659; purified P. pyralis luciferase, luminescence, biochemical; Potency, µM (series often up to 115 µM), most hits filed as inhibitors; 76,000 tested, 2.5% active; further: nearly all actives have a fitted effect of over 65% in size
Target sequence (P08659 whole entry, looked up): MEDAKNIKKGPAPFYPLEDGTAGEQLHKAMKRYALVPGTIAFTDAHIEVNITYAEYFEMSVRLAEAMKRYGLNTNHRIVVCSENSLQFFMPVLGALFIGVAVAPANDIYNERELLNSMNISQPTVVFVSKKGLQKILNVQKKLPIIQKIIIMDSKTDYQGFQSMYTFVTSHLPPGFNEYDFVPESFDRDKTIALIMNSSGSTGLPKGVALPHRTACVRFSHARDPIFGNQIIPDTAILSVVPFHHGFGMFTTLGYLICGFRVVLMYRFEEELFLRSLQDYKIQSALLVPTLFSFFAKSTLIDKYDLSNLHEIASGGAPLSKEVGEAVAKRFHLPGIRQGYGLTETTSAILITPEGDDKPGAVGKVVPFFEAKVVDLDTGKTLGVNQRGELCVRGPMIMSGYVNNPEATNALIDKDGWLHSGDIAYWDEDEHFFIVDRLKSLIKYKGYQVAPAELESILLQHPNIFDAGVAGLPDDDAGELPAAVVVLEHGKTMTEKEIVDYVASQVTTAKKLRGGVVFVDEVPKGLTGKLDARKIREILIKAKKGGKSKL
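Luminescence read by CCD imager after adding enzyme (10nM final) to wells holding compound, titrated in qHTS. Substrates 10uM each D-luciferin and ATP; buffer 50mM Tris acetate pH 7.5, 10mM Mg acetate, Tween-20, BSA.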
Starred values were filed as active, the others as inactive; i = inactive; ? = inconclusive; . = not tested or not shown; [ ] = another dose, or the depositor's remark. This is a sample that favours compounds with a hit; in the whole collection about 11% have one here. Unless noted, the call rests on the fitted dose curve; in most records, active means well fitted curve in the direction sought with a large enough effect; inconclusive means small, poorly fitted or top-dose-only effect, or another doubt; inactive means no such curve, though single readings can be large; an effect the other way counts as inactive or inconclusive. On the % scale 0 is the no-effect control and ±100 the full control effect; potency means the concentration at half of the fitted maximal effect.

SMILES	hNpr1 antagonist	HEK293 tox	3T3 cytotox	Luciferase inh
CC(C)c1ccc(CC(=O)N2CCCc3ncc(C(=O)Nc4ccn(C)n4)cc32)cc1	-2%[70.6 µM]	89µM*	?	i
O=C(NC1CCCC1)O[C@H]1COCCN(c2nc3ccccc3o2)C1	-1%[70.6 µM]	-1%[172 µM]	-11%[138 µM]	i
CNC(=O)c1cc(C)nc2onc(C3CCCN3C(=O)c3ccccc3F)c12 (centres undefined)	.	-1%	-23%	.
O=C(NC[C@H]1COCc2nc3cc(F)ccc3n21)C1CC1	4%[70.6 µM]	-7%[230 µM]	79µM*	i
O=[S+]1([O-])NCC2(CCCN(Cc3ccc(OC(F)(F)F)cc3)C2)Nc2ccccc21 (centres undefined)	-25%	?	45µM*	i
O=C1CC2(CCN(C(=O)C3CCCN3C(=O)c3ccccc3)CC2)Oc2ccccc2N1 (centres undefined)	.	0%	-4%	.
COC[C@@H]1CN(C(=O)c2ccc(C)nc2)C[C@H]1c1ccccn1	.	i	-17%	.
COc1ccc(NC(=O)c2cc(-c3ccc[nH]3)n[nH]2)cc1	-5%	-3%	-4%	13µM*
O=C1c2cnc(-c3ccc(O)c(F)c3)nc2OCCN1c1ccccc1	-25%[70.6 µM]	45µM*	8.9µM*	?
CNC(=O)[C@@H](c1ccc(Cl)cc1)N1CCC[C@H]1C(=O)N1CC[C@@H](O)C1	5%[70.6 µM]	i	i	i
O=C(Cc1c[nH]c2ncc(-c3ccccc3)cc12)NCc1cnccn1	-3%[70.6 µM]	0%[172 µM]	?	i
O=C1Cc2c(-c3ccccc3OCc3ccccc3)n[nH]c2CN1CCOc1ccccc1	-18%	?	?	i
CN(C)S(=O)(=O)N1CCc2nn(CC3CC3)c(=O)n2CC1	.	i	-2%	.
CC(=O)N1Cc2ccccc2CC2(CCN(CC3CCCCC3)CC2)C1	.	-14%	5%	.
COc1ccccc1-n1c(=O)c(C(=O)N2CCN(C(=O)c3ccc(C(F)(F)F)cc3)CC2)nc2cccnc21	.	5%	-6%	.
Cc1ccc(C2Cn3cnc(C(=O)N4CCC(C(=O)NCc5ccc(F)cc5)CC4)c3CO2)cc1 (centres undefined)	-12%	8%	i	35µM*
COCCn1c(=O)c(C(=O)N2CCN(C(=O)c3ccccc3F)CC2)nc2cccnc21	.	0%	-15%	.
O=C(NC1CCCCC1)N1CCC(c2nc(C3CCOCC3)no2)CC1	12%	-8%	-14%	i
CN(CC[C@H]1CN(C(=O)c2ccnc(Cl)c2)CC[C@H]1CC(=O)O)c1ccccc1	-1%[70.6 µM]	-6%[172 µM]	28µM*	i
CCOc1cccc(CNC(=O)CCC2CCCN(S(=O)(=O)c3ccc(C)cc3)C2)c1 (centres undefined)	0%	?	?	i
COc1ccccc1CNC(=O)C1CCN(c2cnc3nccnc3c2)CC1	6%	0%	i	i
COc1ccccc1-c1cc2c(nc1-c1ccccc1)nc(C(=O)NCCN(C)C)n2C	?	?	35µM*	i
Clc1ccc(Oc2cccc(CN3CCN(C4CCNC4)CC3)c2)cc1 (centres undefined)	3%	28µM*	28µM*	i
Cn1cc(CN2CCOC[C@H]2c2ncc(-c3ccc(F)cc3F)[nH]2)c2ccccc21	-27%[70.6 µM]	50µM*	50µM*	i
O=C(NC1CCCN(CCn2nc3n(c2=O)CCCC3)C1)c1ccccc1 (centres undefined)	.	i	-2%	.
SMILES	hNpr1 antagonist	HEK293 tox	3T3 cytotox	Luciferase inh
O=C(NCc1ccccc1)C1CCCN(c2nccc(Nc3ccccc3F)n2)C1 (centres undefined)	.	18µM*	32µM*	.
CCOC(=O)c1ccc(NC(=O)COc2ccc(-c3nnc4n3CCCC4)cc2)cc1	-13%	2%	-11%	i
O=C(c1ccc(Cl)nc1)N1CCN(c2ccc3nnc(-c4ccccc4)n3n2)CC1	.	-7%	?	.
CC(C)c1noc(CC2CCN(C(=O)Cc3ccc(F)cc3)CC2)n1	-23%	-19%	-42%	i
COc1cccc(C(=O)NC2CCN(C(=O)c3ccc(-c4cccs4)cc3)CC2)c1	.	-18%	-19%	.
CCn1ccc(C(=O)N2CCC3(CC2)CCC3(O)CC)n1 (centres undefined)	2%	i	1%	i
CNC(=O)C1(C)CN(Cc2ccccc2)Cc2ccc(Nc3ccccc3)nc21 (centres undefined)	?	79µM*	?	?
COc1ccc(C(=O)N2CCC3(CC2)C(=NC2CCCCC2)NC(=O)N3c2cccc(OC)c2)cc1	.	2%	28µM*	.
Cc1noc(C)c1[S+](=O)([O-])N1CCC(C(=O)N2CCC(N3CCOCC3=O)CC2)CC1	.	i	i	.
OC[C@@H]1CNC[C@H]1C1CCN(Cc2ccc(OC(F)(F)F)cc2)CC1	-2%	40µM*	?	i
Cc1noc(C)c1-c1cc(-c2ccc(CN(C)C)cc2)cn2cncc12	0%[70.6 µM]	?	28µM*	i
Cc1cc(OC2CN(Cc3ccc(C#N)cc3)C2)ccc1F	?	?	?	i
O=C(NCc1ccccn1)C1CCN(C(=O)c2ncn3c2COC(c2ccc(Cl)cc2)C3)CC1 (centres undefined)	1%	-10%	4%	32µM*
CC(=O)N1CCn2cc(C(=O)Nc3ccc(Cl)cc3Cl)nc2C1	.	-28%	?	.
CC(C)(C)OCC(O)CN1CCC(=O)N(Cc2ccccc2)Cc2cc(F)ccc21 (centres undefined)	.	45µM*	?	.
CCCNC(=O)[C@@H]1Cc2cn(Cc3c(C)noc3C)c3cccc(c23)[C@H](CC(C)C)N1	-2%[70.6 µM]	25µM*	71µM*	i
Cc1cc(=O)n(CC(=O)Nc2ccc(Br)cc2)c(N2CCC(C)CC2)n1	?	40µM*	?	i
COc1cccc(-c2cc(-c3c(C)noc3C)c3cncn3c2)c1OC	0%[70.6 µM]	79µM*	?	i
CC(=O)N1CCCC1C(=O)Nc1ccc(-c2nc3ccccc3o2)cc1 (centres undefined)	1%	?	-8%	16µM*
Cc1ccccc1NC(=O)c1cnc2c(c1)N(C(=O)Cc1ccc(C(C)C)cc1)CCC2	?	100µM*	89µM*	i
O=C(C1CCCC1)N1CC2(CCN(C3COC3)CC2)Cc2ccccc21	.	-10%	?	.

Source: PubChem BioAssay (National Center for Advancing Translational Sciences (NCATS))
